For 14 compounds, Potency results are on record in PubChem BioAssay (NCATS).

What all share (assay): qHTS profiling for inhibitors of Plasmodium falciparum proliferation (AID 504749); also: nearly all actives have a fitted effect of over 60% in size
What all share (details): P. falciparum in erythrocytes, SYBR Green DNA, 72 h; series mostly up to 28.7 µM
(In general: qHTS replaces the single test concentration by a dilution series.)

Experiment [1] has as its system CP260. Put shortly:
(§1)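 SYBR Green fluorescence of parasite DNA, read after lysis and overnight dark incubation, measured growth over 72 h in erythrocyte culture at 0.3% parasitemia and 2.5% hematocrit. Data normalised to DMSO and 0.29 uM artemisinin, with plate-drift correction.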

The test system of experiment [2] is CP262. The method in brief:
as §1

Experiment [3] concerns CP265. The method in brief: as §1
Experiment [4] deals with CP266. Put shortly: as §1
Experiment [5] has as its system CP268. The method in brief:
as §1

In experiment [6] the test system is CP269. Put shortly:
as §1

In experiment [7] the test system is CP286. The method in brief:
as §1

Experiment [8] has as its system CP291. Put shortly:
as §1

Experiment [9] concerns CP297. The method in brief:
as §1

For experiment [10], the system named is CP305. The method in brief: as §1
The test system of experiment [11] is CP315. The method in brief:
as §1

In experiment [12] the test system is CP325. Put shortly:
as §1

Experiment [13] relates to CP329. The method in brief: as §1
The subject of experiment [14] is CP335. The method in brief:
as §1

Experiment [15] concerns DFO2036. Put shortly:
as §1

For experiment [16], the system named is DIV14. The method in brief: as §1
The test system of experiment [17] is DIV17. Put shortly:
as §1

The test system of experiment [18] is DIV30. Put shortly:
as §1

For experiment [19], the system named is Dd2. Put shortly: as §1
Experiment [20] concerns ECU. The method in brief:
as §1

Results filed as inconclusive are left out. The source made the active and inactive calls. Calls follow the shape of the dose curve; as a rule, active = well fitted inhibition curve with a large enough effect; inconclusive = small, poorly fitted or top-dose-only effect; inactive = flat fitted curve, though single readings scatter.
Potency is read from the fitted curve at half-maximal effect.

Regarding `[O]=[Cr](=[O])([OH])[O][Cr](=[O])(=[O])[OH]`, in experiment [1], the Potency was 11.2 µM (active). Also, the Potency entry in experiment [2], in experiment [3], in experiment [4], in experiment [5], in experiment [6] and in [7] was “inactive” in each case. Also, the Potency result in experiment [8], in experiment [9], in [10], in experiment [11], in experiment [12] and in experiment [13] was “inactive” throughout. Besides, the Potency result in experiment [14], in experiment [15], in experiment [16], in [17], in experiment [18] and in experiment [19] was “inactive” each time. Also, the Potency entry in [20] was “inactive”.
In the case of `Cn1sc(Cl)cc1=O`, the Potency result in [1], in [2], in experiment [3], in experiment [4], in experiment [5] and in [6] was “inactive” throughout. Also, the Potency entry in [7], in [8], in experiment [9], in experiment [10], in experiment [11] and in experiment [12] was “inactive” each time. For the same compound, the Potency result in experiment [13], in experiment [14], in experiment [15], in experiment [16], in experiment [17] and in experiment [18] was “inactive” throughout. Besides, the Potency entry in experiment [19] and in experiment [20] was “inactive” throughout.
In the case of `CC(C)CCON=O`, the Potency entry in experiment [1], in [2], in experiment [3], in [4], in [5] and in experiment [6] was “inactive” throughout. For the same compound, the Potency result in experiment [7], in experiment [8], in [9], in [10], in experiment [11] and in experiment [12] was “inactive” each time. Further, the Potency result in experiment [13], in [14], in [15], in [16], in experiment [17] and in experiment [18] was “inactive” in each case. Moreover, the Potency result in [19] and in experiment [20] was “inactive” in each case.
On to `S=C=S`, for which the Potency entry in [1], in experiment [2], in [3], in experiment [4], in [5] and in experiment [6] was “inactive” throughout. For the same compound, the Potency result in [7], in experiment [8], in [9], in [10], in experiment [11] and in experiment [12] was “inactive” in each case. For the same compound, the Potency entry in [13], in experiment [14], in experiment [15], in experiment [16], in experiment [17] and in experiment [18] was “inactive” throughout. Moreover, the Potency result in [19] and in [20] was “inactive” throughout.
Regarding `O=Cc1ccco1`, the Potency entry in [1], in [2], in [3], in [4], in [5] and in experiment [6] was “inactive” in each case. The Potency entry in [7], in experiment [8], in [9], in experiment [10], in experiment [11] and in experiment [12] was “inactive” each time. Besides, the Potency result in experiment [13], in [14], in [15], in experiment [16], in [17] and in [18] was “inactive” each time. For the same compound, the Potency entry in [19] and in experiment [20] was “inactive” throughout.
On to `[O]=[Cd]`, for which the Potency result in experiment [1], in experiment [2], in experiment [3], in [4], in experiment [5] and in experiment [6] was “inactive” throughout. Besides, the Potency entry in [7], in experiment [8], in experiment [9], in [10], in [11] and in experiment [12] was “inactive” each time. The Potency result in [13], in [14], in experiment [15], in [16], in experiment [17] and in experiment [18] was “inactive” in each case. In addition, the Potency entry in experiment [19] and in experiment [20] was “inactive” in each case.
Take `O=C1CN(O)C(c2ccccc2)=c2cc(Cl)ccc2=N1`: the Potency result in [1], in experiment [2], in [3], in [4], in experiment [5] and in experiment [6] was “inactive” in each case. The Potency result in experiment [7], in [8], in [9], in experiment [10], in experiment [11] and in [12] was “inactive” in each case. The Potency entry in experiment [13], in [14], in experiment [15], in experiment [16], in experiment [17] and in experiment [18] was “inactive” each time. The Potency result in [19] and in experiment [20] was “inactive” throughout.
With `O=[N+]([O-])c1ccc(F)c([N+](=O)[O-])c1`, the Potency result in [1], in [2], in experiment [3], in experiment [4], in experiment [5] and in [6] was “inactive” throughout. Further, the Potency entry in experiment [7], in [8], in experiment [9], in experiment [10], in [11] and in experiment [12] was “inactive” throughout. Further, the Potency result in experiment [13], in experiment [14], in [15], in experiment [16], in [17] and in experiment [18] was “inactive” each time. Besides, the Potency entry in [19] and in experiment [20] was “inactive” each time.
Consider `CCON=O`, for which the Potency result in experiment [1], in experiment [2], in experiment [3], in [4], in [5] and in experiment [6] was “inactive” in each case. The Potency result in experiment [7], in experiment [8], in [9], in experiment [10], in experiment [11] and in experiment [12] was “inactive” each time. In addition, the Potency entry in experiment [13], in [14], in experiment [15], in experiment [16], in [17] and in experiment [18] was “inactive” each time. Further, the Potency entry in experiment [19] and in experiment [20] was “inactive” throughout.
Consider `CCCC(C)C1(CC)C(=O)NC(=O)NC1=O` (stereo not given), for which the Potency entry in experiment [1], in experiment [2], in experiment [3], in experiment [4], in [5] and in experiment [6] was “inactive” each time. Also, the Potency result in experiment [7], in experiment [8], in [9], in [10], in experiment [11] and in experiment [12] was “inactive” in each case. The Potency result in experiment [13], in experiment [14], in experiment [15], in [16], in experiment [17] and in experiment [18] was “inactive” each time. Moreover, the Potency result in experiment [19] and in [20] was “inactive” each time.
Turning to `CN1c2ccccc2C(NCCCCCCC(=O)O)c2ccc(Cl)cc2S1(=O)=O` (stereo not given), the Potency result in [1], in experiment [2], in [3], in experiment [4], in experiment [5] and in [6] was “inactive” in each case. Moreover, the Potency result in [7], in [8], in experiment [9], in experiment [10], in [11] and in [12] was “inactive” in each case. Besides, the Potency result in [13], in experiment [14], in experiment [15], in experiment [16], in [17] and in experiment [18] was “inactive” in each case. The Potency entry in [19] and in experiment [20] was “inactive” in each case.
As for `O=C(OCCN1CCCCC1)C(O)(c1ccccc1)c1ccccc1`, the Potency result in [1], in [2], in experiment [3], in experiment [4], in experiment [5] and in experiment [6] was “inactive” in each case. The Potency result in experiment [7], in [8], in experiment [9], in experiment [10], in [11] and in experiment [12] was “inactive” throughout. Further, the Potency result in experiment [13], in experiment [14], in experiment [15], in [16], in experiment [17] and in experiment [18] was “inactive” throughout. The Potency result in [19] and in experiment [20] was “inactive” in each case.
For `CCCCCCCCOC(=O)c1ccccc1C(=O)OCCCCCCCC`, the Potency result in [1], in [2], in experiment [3], in experiment [4], in experiment [5] and in experiment [6] was “inactive” throughout. The Potency result in experiment [7], in experiment [8], in experiment [9], in [10], in experiment [11] and in [12] was “inactive” each time. Moreover, the Potency result in experiment [13], in [14], in [15], in experiment [16], in experiment [17] and in experiment [18] was “inactive” throughout. For the same compound, the Potency entry in experiment [19] and in [20] was “inactive” throughout.
On to `ClCC1CO1` (stereo not given), for which the Potency result in [1], in experiment [2], in experiment [3], in [4], in [5] and in experiment [6] was “inactive” each time. For the same compound, the Potency entry in experiment [7], in experiment [8], in experiment [9], in [10], in experiment [11] and in experiment [12] was “inactive” in each case. For the same compound, the Potency entry in [13], in experiment [14], in [15], in experiment [16], in experiment [17] and in [18] was “inactive” throughout. For the same compound, the Potency entry in experiment [19] and in [20] was “inactive” throughout.
